Measured values taken from PubChem BioAssay AID1578 (Sanford-Burnham Center for Chemical Genomics, 2009).
Hit rate of the full screen: of about 290,000 compounds, about 3,000 (1%) were called active. The full list was thinned out, with actives kept by preference. A number with no mark means an inactive call. Rule as the data show it: active = inhibition mostly above about 36% (no sharp cut-off); inactive = mostly below about 34%.

Assay: NOD1 signaling inhibitors, primary screen, cell-based, luminescence, uHTS (AID 1578);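 also: HEK-293T reporter cells stimulated with the NOD1 agonist gamma-tri-DAP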
Conditions: NOD1-driven NF-kB luciferase reporter cells, at 4 µM, hits give high values

Row | Compound | inhibition
1 | COC1(OC)C(/C=C/c2ccc(Cl)cc2)C(C#N)(C#N)C1(OC)OC (configuration not stated) | 62.6% (active)
2 | Cc1nc2c(ccc3nc(NC(=O)C4CC4)sc32)s1 | 69% (active)
3 | CCN(CC)C(=O)C[n+]1cccc(/C=N/O)c1 | -12.8%
4 | Cc1cccc2sc(N(CCCN(C)C)C(=O)c3ccc(S(=O)(=O)N4CCc5ccccc5C4)cc3)nc12 | 13%
5 | CCc1ccc2c(CN3CCN(S(=O)(=O)c4ccc5c(c4)OCCO5)CC3)cc(=O)oc2c1 | -2.7%
6 | O=C(NCc1ccc2c(c1)OCO2)Nc1ccc([N+](=O)[O-])cc1 | -44.5%
7 | CN1/C(=C\C(=O)C[n+]2ccc3ccccc3c2)C(C)(C)c2ccccc21 | 47% (active)
8 | Nc1c(N2CCCCC2)c2ccccc2oc1=O | -15%
9 | COc1ccc2c(c1OC)C(=O)N(c1ncn[nH]1)C2 | -15.4%
10 | Cc1ccc2c(c1)c(N=O)c(O)n2Cc1ccc(Cl)cc1 | 31.7%
11 | Cn1cc([N+](=O)[O-])c(C(=O)Nc2nccs2)n1 | -14.6%
12 | Cc1cc(-n2c(C)cc(C(=O)CSc3nc(N)cc(=O)[nH]3)c2C)no1 | 9.7%
13 | Cc1cc(-n2c(C)cc(C(=O)CN3C(=O)NC4(CCCC4)C3=O)c2C)no1 | -20.6%
14 | O=C(NCCCNC(=O)c1c(F)cccc1F)c1c(F)cccc1F | 1.4%
15 | CCCCN(C(=O)CCC(=O)Nc1cc(C)on1)C(C(=O)NC1CCCC1)c1ccccc1OCC (configuration not stated) | -32.8%
16 | COc1ccc(C(=O)NCc2nnc(SCC(=O)NCCc3ccccc3)o2)cc1 | -16.6%
17 | CC(C)n1cc(CN2CCC(n3nccc3NC(=O)CCCc3ccccc3)CC2)cn1 | -24.8%
18 | CC1CN(C(=O)CCC(=O)NCCCN2C(C)CCCC2C)c2ccccc2O1 (configuration not stated) | 26.4%
19 | CO/N=C/c1ccc(N2CCCC2)c([N+](=O)[O-])c1 | -21.4%
20 | Cc1ccc(SCc2cc(=O)[nH]c(/N=C(\N)Nc3cccc4ccccc34)n2)cc1 | -11.6%
21 | Cc1ccc(S(=O)(=O)N2CCN(c3ccnc4cc(Cl)ccc34)CC2)cc1 | 16.3%
22 | COc1cc(O)c2c(c1)OC(C)(C)CC2=O | 5.2%
23 | COc1ccc(NC(=O)CCn2cc(C)c3ccccc32)cc1 | -5.7%

Row | Compound | inhibition
24 | O=C(c1ccco1)N(Cc1ccco1)Cc1cc2ccccc2[nH]c1=O | 5.8%
25 | Cc1ccnc(NS(=O)(=O)c2ccc(NC(=O)c3cc(=O)c4ccccc4o3)cc2)n1 | -0.9%
26 | COc1cccc2c1Oc1ncccc1N(C(=O)CCC(=O)NCc1ccccc1)C2 | -19.2%
27 | CCCCN1CN(Cc2ccccc2)CNC1=S | -16.8%
28 | O=C(NS(=O)(=O)Nc1ccc(Br)cn1)c1c[nH]c2ccccc12 | 31.1%
29 | O=C(N/N=C/c1ccccn1)c1ccc(N/N=C/c2ccccn2)cc1 | -58.4%
30 | COc1cccc(NC(=O)C2COc3ccccc3O2)c1 (configuration not stated) | 104% (active)
31 | O=C(NCc1ccc(F)cc1)N1CCN(S(=O)(=O)c2ccccc2F)CC1 | -20.3%
32 | O=C(NC1CCCC1)c1ccc(Cl)c(S(=O)(=O)N2CCCCC2)c1 | 10.6%
33 | CCN(CC)S(=O)(=O)c1cccc(C(=O)N/N=C/c2ccc(N3CCOCC3)cc2)c1 | -29.1%
34 | CCC(C)(C)NC(=O)C(c1ccc(OC)cc1)N(C(=O)CCC(=O)Nc1cc(C)on1)c1ccc(F)cc1 (configuration not stated) | -11.7%
35 | CNC(=S)N/N=C/c1cn(Cc2ccc(F)cc2)c2ccccc12 | -6.2%
36 | Nc1cc(S(=O)(=O)c2ccc(O)c(N)c2)ccc1O | -4.4%
37 | C=CCN1C(=O)S/C(=C/c2ccc(Sc3nc4ccccc4[nH]3)o2)C1=O | 71.4% (active)
38 | O=[N+]([O-])c1ccc(NCc2ccc3c(c2)OCO3)cc1 | 88.5% (active)
39 | Cc1nc2cc(-c3ccccc3)[nH]n2c(=O)c1C | -59.1%
40 | O=C1c2ccccc2-c2c1cccc2C(=O)N1CCCCCC1 | 0.4%
41 | CN(C(=O)Nc1ccccc1)C1CCCc2ccccc21 (configuration not stated) | -3.4%
42 | Cc1cc(C)c(S(=O)(=O)c2ccccc2)c(OC(=O)c2c(F)cccc2F)n1 | -38.9%
43 | COc1ccc(NC(=O)c2cc3ccc4c5ccccc5[nH]c4c3cc2O)cc1 | -6.7%
44 | O=C(/C=C/c1ccco1)c1ccccc1O | -22.5%
45 | O=C(CSc1n[nH]c(-c2ccccc2)n1)Nc1ccc(F)cc1F | -6.2%
46 | Cc1ccc(NS(=O)(=O)c2cc(NC(=O)c3cc(=O)[nH]c(=O)[nH]3)ccc2Cl)c(C)c1 | 12.4%

Row | Compound | inhibition
47 | Oc1c(Br)cc(Br)c(/C=N/n2c(-c3ccccc3)n[nH]c2=S)c1Br | 63.3% (active)
48 | Fc1ccc2[nH]c3c(N4CCN(Cc5ccc6c(c5)OCO6)CC4)ncnc3c2c1 | 58.2% (active)
49 | CCCNC(=O)c1ccc(-c2nc3ccccc3s2)s1 | -50.1%
50 | CCCN(CC(=O)Nc1ccc(C(N)=O)cc1)CC(=O)Nc1ccc(Cl)cc1Cl | -30.3%
51 | CN(c1ccccc1)S(=O)(=O)c1ccc(Cl)c(C(=O)Nc2nc3ccccc3[nH]2)c1 | 3.8%
52 | O=C(O)c1cc(-c2ccc(Cl)cc2)n(-c2ccccc2)n1 | -29.5%
53 | CCCNc1cc(=S)nc(N)[nH]1 | 5%
54 | CC(C)Cn1c(=O)c(C(=O)Nc2ccccc2S(N)(=O)=O)c(O)c2ccccc21 | -2.7%
55 | Cn1c(CCN2CCN(c3ccccn3)CC2)nc2cc(NC(=O)COc3ccc(Cl)cc3)ccc21 | 21%
56 | O=S(=O)(c1ccc(Cl)c(Cl)c1)c1snnc1-c1ccccc1 | 77.3% (active)
57 | CCOC(=O)Cc1ccc(NC(=O)c2ccccc2Br)cc1 | -20.3%
58 | Cc1ccc2occ(/C=N/NC(=O)c3ccccc3Br)c(=O)c2c1 | 29.9%
59 | Cc1c(C(=O)NCCN(C)C)oc2ccc(S(=O)(=O)N3CCC4(CC3)OCCO4)cc12 | -12.2%
60 | CC1Cc2c([nH]c3ccccc23)C(=O)N1 (configuration not stated) | 26.8%
61 | COc1ccc(-c2csc(NC(=O)c3cccs3)c2C(=O)O)cc1OC | -46.6%
62 | O=C(Nc1sc2c(c1C(=O)O)CCC2)c1ccccc1 | 26.9%
63 | O=C(CCNS(=O)(=O)/C=C/c1ccccc1)NCCc1c[nH]c2ccccc12 | -0.1%
64 | O=C(CCCCC(=O)NCCCc1ccccc1)NCCCc1ccccc1 | -23.1%
65 | Nc1nc(Cl)nc(N(c2ccccc2)c2ccccc2)n1 | -8.3%
66 | O=[N+]([O-])c1ccc(N=Nc2ncc[nH]2)cc1 | 74.2% (active)
67 | NC(=O)c1c(NC(=O)C(=O)NCCCN2CCOCC2)sc2c1CCCC2 | 6%
